Screening results: PubChem, National Center for Advancing Translational Sciences (NCATS)
KCNH2 3.1 inh – qHTS for Inhibitors of KCHN2 3.1: Mutant qHTS; Potassium voltage-gated channel subfamily H member 2, brain isoform KCNH2 3.1 (human); U2OS KCNH2 3.1, thallium flux FluxOr; stronger effect = lower value; activity change, % (tested at about 1.8 µM); 340,000 tested, 0.95% active;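 active = maximum activity change below -70%; inconclusive = maximum activity change from -70% to -50%; inactive = maximum activity change above -50%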;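 also: thallium influx rate constant from kinetic fluorescence after stimulation buffer; % is scaled to controls: 0 for no effect and ±100 for the full control effect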
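FluxOr-based Tl+ influx in U2OS cells transduced with KCNH2 3.1 virus; rate constants normalized to DMSO controls.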
SW480 rerep – A quantitative high throughput screen for small molecules that induce DNA re-replication in SW480 colon adenocarcinoma cells; Potency, µM (highest dose often 46.1 µM), inactives show at the highest dose re-replication activation, most hits filed as activators; SW480 DNA re-replication, Hoechst DNA content imaging, 48 h; 340,000 tested, 1.8% active; also: potency is read from the fitted curve at half-maximal effect; % of control where 0% means no effect; nearly all actives have a fitted effect of over 55% in size
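Image-based DNA-content assay: after two days of treatment, nuclei were labelled with the DNA dye Hoechst and imaged, and hits were compounds raising the count of nuclei showing high fluorescence intensity.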
hERG WT inh – qHTS for Inhibitors of KCHN2 3.1: Wildtype qHTS; U2OS, BacMam KCNH2, thallium flux FluxOr; stronger effect = lower value; activity change, % at 1.84 µM; 340,000 tested, 0.37% active; Voltage-gated inwardly rectifying potassium channel KCNH2 (Homo sapiens), Q12809;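 active = maximum activity change below -70%; inconclusive = maximum activity change between -70% and -50%; inactive = maximum activity change above -50%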; also: % is scaled to controls: 0 for no effect and ±100 for the full control effect
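U2OS cells were transduced with wild-type KCNH2 virus (2.03 x 10^8 / mL) for 4 h at room temperature, then cultured overnight at 37 C. Thallium flux was read with FluxOr dye. Rate constants were normalized to DMSO controls.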
KB-V1 cytotox – qHTS assay for MDR1-selective chemotherapeutics: Primary screen using the drug-selected MDR subline cells KB-V1 | KB-V1 MDR cells viability, CellTiter-Glo, 72 h | Potency, µM (doses to about 46.1 µM), hits mostly cytotoxic | 400,000 tested, 3.4% active; also: potency is read from the fitted curve at half-maximal effect; % is scaled to controls: 0 for no effect and ±100 for the full control effect; nearly all actives have a fitted effect of over 60% in size
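Following 72 h at 37 degrees C with compound, KB-V1 cell viability was read by CellTiter-Glo luminescence, medium being phenol-red-free DMEM plus 10% FBS; concentration-response parameters came from normalized, curve-fitted qHTS data.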
KB-3-1 cytotox – qHTS assay for MDR1-selective chemotherapeutics: Primary screen using the parental adenocarcinoma cell KB-3-1. KB-3-1 viability, CellTiter-Glo ATP luminescence, 72 h. 400,000 tested, 1.4% active. AID 1347075, 2019. Potency, µM (titrated, usually from 46.1 µM), hits mostly cytotoxic; also: potency is read from the fitted curve at half-maximal effect; % is scaled to controls: 0 for no effect and ±100 for the full control effect; nearly all actives have a fitted effect of over 60% in size
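Multi-concentration cytotoxicity screen in KB-3-1 cells grown in DMEM lacking phenol red with 10% FBS. After 72 h at 37 °C with compound, ATP-dependent luminescence was recorded.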
MCF10A rerep – A quantitative high throughput screen for small molecules that induce DNA re-replication in MCF 10a normal breast cells. 350,000 tested, 2.9% active. AID 624296, 2012. MCF 10A DNA re-replication, Hoechst nuclear intensity, 48 h. Potency, µM (titrated, usually from 46.1 µM), inactives show at the highest dose activity, positive = re-replication, hits mostly activators; also: potency is read from the fitted curve at half-maximal effect; % of control where 0% means no effect; nearly all actives have a fitted effect of over 50% in size
Numbers without * were called inactive; i = inactive; ? = inconclusive; nt = no result given; [ ] = another dose, or the depositor's remark. Sampled rows, rich in hits. Any-hit rate of the full collection: about 7.6%. Unless noted, calls follow the shape of the dose curve; as a rule, active = well fitted curve in the direction sought with a large enough effect; inconclusive = small, poorly fitted or top-dose-only effect, or another doubt; inactive = no such curve, though single readings can be large; an effect the other way counts as inactive or inconclusive.

SMILES | KCNH2 3.1 inh | SW480 rerep | hERG WT inh | KB-V1 cytotox | KB-3-1 cytotox | MCF10A rerep
COC(=O)[C@H](Cc1ccccc1)N(Cc1ccccc1)S(=O)(=O)N(Cc1ccccc1)[C@@H](Cc1ccccc1)C(=O)OC | 20.7 | -3.7%[9.22 µM] | -3.0 | i | ? | -1.1%
COP(C)(=O)c1c(C)nn(-c2ccccc2)c1C (stereo not given) | 15.4 | -1.5% | -1.7 | i | i | ?
CCCCCCn1c(=O)c(C(=O)Nc2cnccn2)c(O)c2ccccc21 | -1.0 | -4.6% | 6.6 | 1.3µM* | 2.06µM* | ?
COC1CC(O[C@H]2/C(C)=C/CC3CC(C[C@]4(CCC(C)C(C5CCCCC5)O4)O3)OC(=O)[C@H]3C=C(C)/C(=N/O)C4OC/C(=C\C=C\[C@@H]2C)[C@@]43O)OC(C)C1O (stereo not given in full) | nt | 8.4% | nt | nt | nt | ?
CCOc1cccc(=NC2CCCCC2)c2c(C)n(C)c(C)c12 | 0.8 | 2.5%[9.22 µM] | -5.4 | ? | 18.4µM* | -0.6%
COC(=O)C[C@]1(C(=O)OC)CN(C#N)N(c2ccc(Cl)cc2)C12c1ccccc1-c1ccccc12 | -5.0 | ? | -5.8 | 5.8µM* | 5.17µM* | 5.17µM*
COc1ccccc1N1C(=O)NC(=O)C2(Cc3cc(C)ccc3N(C)C2)C1=O (stereo not given) | 0.1 | 12.6% | -124.2* | ? | i | 6.3%
CCC/C=C/C=C/C(=O)OC1/C(=C/C(=O)OC)CC2CC(C(C)O)OC(=O)CC(O)CC3CC(OC(C)=O)C(C)(C)C(O)(CC4C/C(=C/C(=O)OC)CC(/C=C\C(C)(C)C1(O)O2)O4)O3 (stereo not given) | nt | ? | nt | nt | nt | 16.2%
COc1cccc(-n2c(/C=C/c3cccc(C)c3)nc3ccccc3c2=O)c1 | nt | nt | nt | i | i | nt
O=c1[nH]c(=O)n(CCc2ccc(F)cc2)c(O)c1C=NCc1ccc2c(c1)OCO2 | -1.1 | 7.2% | -24.9 | i | i | ?
OCC(O)[C@H]1O[C@@H]2O[C@H](C(Cl)(Cl)Cl)O[C@@H]2[C@H]1O (stereo not given in full) | nt | -0.1% | nt | nt | nt | -5.1%
COc1ccc(CN2CCN(C(=O)COc3cccc(C)c3)CC2)c(OC)c1 | -10.7 | ? | 2.2 | 2.31µM* | i | 18.7%
CN1CCCC1c1cccnc1 (stereo not given) | -0.6 | -0.5% | -0.8 | i | i | -1.2%
CCCCCCn1c(=O)c(C(=O)Nc2c(C)n(C)n(-c3ccccc3)c2=O)c(O)c2ccccc21 | 19.7 | -7.8% | 0.9 | 1.64µM* | ? | -9.2%
COCCCn1c(N)c(C(=O)NCc2ccco2)c2nc3ccccc3nc21 | 0.3 | 18.4µM* | 4.6 | i | i | 16.4µM*
COC(=O)C1=C(c2ccc(F)cc2OCc2ccccc2)C[C@@H]2CC[C@H]1N2C(=O)NCc1ccc(C(F)(F)F)cc1 | -47.3 | -4.5% | -0.8 | i | i | 14.6µM*
COc1ccc2[nH]cc(CCN(C)C)c2c1 | -6.6 | -32.4% | -11.5 | i | i | 0.9%
Cc1cc(C)cc(N2C(=O)NC(=O)/C(=C\C=C\c3ccco3)C2=O)c1 | -5.4 | ? | -6.4 | 23.1µM* | ? | 13µM*
CC(CO)NC(=O)C1C=C2c3cccc4[nH]cc(c34)CC2N(C)C1 (stereo not given) | nt | -2.5% | nt | nt | nt | -3.9%
COC(=O)C1=C(c2cc3ccccc3s2)C[C@@H]2CC[C@H]1N2C(=O)NCc1ccc(C(F)(F)F)cc1 | -9.3 | -6.9% | 2.4 | 18.4µM* | ? | ?
CCCCn1c(=O)c(C(=O)Nc2ccccn2)c(O)c2ccccc21 | 25.8 | -42.6% | -0.2 | i | 10.3µM* | 5.9%
